Structures are written as SMILES. Results filed as inconclusive are left out. Calls of active or inactive are those of the source. Unless noted, cut-off not given; nearly all actives show AC50 up to about 26 µM.

A short description of the first experiment: viability loss in pontine glioma line – cell-based, SU-DIPG-XXV, MIPE5.0, CellTiter-Glo, qHTS, dose response (AID 1347065).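 Further: cells exposed to compound for 48 hours before ATP readout.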 Conditions: CellTiter-Glo ATP luminescence.
For orientation: AC50 means the concentration giving half of the maximal activity seen. Take `CC[C@H](CC#N)OC(=O)N[C@@H](C)c1cccc(NC(=O)Nc2ccc(-c3cnco3)c(OC)c2)c1`: the AC50 is 0.468 µM (active). With `CN1c2ccccc2C(=O)N2CCc3c([nH]c4ccccc34)C21` (stereo unspecified), the AC50 was 2.35 µM (active). Regarding `O=c1ccn([C@@H]2O[C@H](CO)[C@@H](O)[C@@H]2F)c(=O)[nH]1`, the molecule was classed as inactive.

Consider `CCNC(=O)Nc1ccc(-c2nc3c(c(N4CCOC[C@@H]4C)n2)CCN(C2COC2)C3)cc1`, for which the AC50 is 1.32 µM (active). On to `O=C(Nc1nc2cccc(-c3ccc(CN4CCS(=O)(=O)CC4)cc3)n2n1)C1CC1`, for which the AC50 is 9.34 µM (active).

For the molecule `CNC(=O)c1cc(Oc2ccc(NC(=O)Nc3ccc(Cl)c(C(F)(F)F)c3)c(F)c2)ccn1`, the AC50 is 20.9 µM (active). With `CCCc1cc(C)[nH]c(=O)c1CNC(=O)c1cc(-c2ccnc(N3CCN(C)CC3)c2)cc2c1cnn2C(C)C`, the outcome was inactive.

Take `O=C1[C@H](Cc2ccc(O)cc2)N2C(=O)CCN(C(=O)NCc3ccccc3)[C@H]2CN1Cc1cccc2ccccc12`: the half-maximal activity concentration (AC50) was 3.32 µM (active). As to `Cc1cc(O)c(-c2ccc([C@@H](C)CN)cc2)c2c1[nH]c(=O)c1sccc12`, the AC50 was 0.148 µM (active). On to `O=C(O)/C(S)=C/c1ccc(I)cc1`, for which the molecule was called inactive. For the molecule `Nc1cccc(-c2cc3c(Oc4cccc(O)c4)ncnc3[nH]2)c1`, the AC50 is 5.25 µM (active). On to `COC1=C2C[C@H](C)C[C@H](OC)[C@H](O)[C@@H](C)/C=C(/C)[C@H](OC(N)=O)[C@@H](OC)/C=C\C=C(\C)C(=O)NC(=CC1=O)C2=O`, for which the half-maximal activity concentration (AC50) is 0.417 µM (active). Take `COc1ccc(-c2cc3nccn3c(Nc3ncccc3C(N)=O)n2)cc1OC`: the AC50 was 5.25 µM (active). Same read-out and setting: then `c1ccc(-c2cc(CCC3CCNCC3)c3ccccc3n2)cc1`, with 23.5 µM (active); and `CN(C)CC(=O)N1CCC(c2ccc(NC(=O)c3ncc(C#N)[nH]3)c(C3=CCCCC3)c2)CC1`, with 20.9 µM (active); and `CCC(=C/[C@H](C)C/C=C/C(C)=C/[C@@H](C)C(=O)[C@@H](C)[C@H](O)[C@@H](C)C/C(C)=C/C(=O)O)/C=C/[C@@H]1OC(=O)C=C[C@@H]1C`, with 0.00209 µM (active). On to `N#Cc1ccc(COC[C@H]2O[C@@H](n3c(NCc4ccc(Cl)c(Cl)c4)nc4c(N)ncnc43)[C@H](O)[C@@H]2O)cc1`, for which the AC50 was 18.6 µM (active). Still for that read-out and setting: the same measure for `CC(C)(O)CC(=O)NCCn1ccc2ncnc(Nc3ccc(Oc4cccc(C(F)(F)F)c4)c(Cl)c3)c21`: 26.3 µM (active); for `CNc1nccc(-c2cccnc2Oc2cc(C(=O)Nc3cccc(C(F)(F)F)c3)ccc2C)n1`: 5.9 µM (active). Regarding `O=C(CCCCCCC(=O)Nc1ccc([C@H]2O[C@@H](CSc3nc(-c4ccccc4)c(-c4ccccc4)o3)C[C@@H](c3ccc(CO)cc3)O2)cc1)NO`, the molecule was called inactive. For the molecule `COc1cc2ncnc(Nc3cccc(Cl)c3)c2cc1OC`, the AC50 was 20.9 µM (active). Still for that read-out and setting: then `CS(=O)(=O)N1CCc2c(-c3cnc(N)nc3)nc(N3CCOCC3)nc21`, with 0.525 µM (active). As to `CC(=O)Oc1cc2c(s1)CCN(C(C(=O)C1CC1)c1ccccc1F)C2` (stereo unspecified), the molecule was classed as inactive. Consider `CCCCNc1ncc(-c2ccc(CN3CCOCC3)cn2)c(NC2CCC(O)CC2)n1` (stereo unspecified), for which the AC50 was 1.82 µM (active). Consider `O=C1NC(=O)[C@@H](c2cn3c4c(cccc24)CCC3)[C@@H]1c1c[nH]c2ccccc12`, for which the concentration at half-maximal activity (AC50) was 1.48 µM (active). On the same count and under the same terms, the same measure for `N#Cc1c(N)nc(N)nc1N[C@H](c1nc2c(F)ccc(Cl)c2c(=O)n1-c1cccnc1)C1CC1`: 11.8 µM (active).

A short description of the next experiment: SU-DIPG-VI glioma cell viability, MIPE4.0 library, CellTiter-Glo luminescence, qHTS (AID 1347066; cut-off not given, nearly all actives have AC50 up to about 30 µM;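 further: cells exposed to compound for 48 hours before readout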). The settings on record: CellTiter-Glo ATP luminescence. Background: Cellular ATP, detected with luciferase, serves as a proxy for viable cell number.
For `N#C/C(=C1/Nc2ccccc2S1)c1ccnc(OCc2ccc(CN3CCOCC3)cc2)n1`, the concentration at half-maximal activity (AC50) was 0.743 µM (active).

Consider `CN1c2ccccc2C(=O)N2CCc3c([nH]c4ccccc34)C21` (stereo unspecified), for which the molecule was called inactive. In the case of `O=c1ccn([C@@H]2O[C@H](CO)[C@@H](O)[C@@H]2F)c(=O)[nH]1`, the outcome was inactive. As for `CNC(=O)c1cc(Oc2ccc(NC(=O)Nc3ccc(Cl)c(C(F)(F)F)c3)c(F)c2)ccn1`, the AC50 was 9.35 µM (active).

In the case of `CN(C)CC(=O)N1CCC(c2ccc(NC(=O)c3ncc(C#N)[nH]3)c(C3=CCCCC3)c2)CC1`, the AC50 was 18.7 µM (active).

`N#Cc1ccc(COC[C@H]2O[C@@H](n3c(NCc4ccc(Cl)c(Cl)c4)nc4c(N)ncnc43)[C@H](O)[C@@H]2O)cc1`: the call was inactive. On the same count and under the same terms, the same measure for `CC[C@@H]([C@H](C)O)n1ncn(-c2ccc(N3CCN(c4ccc(OCC5CO[C@@](Cn6cncn6)(c6ccc(F)cc6F)C5)cc4)CC3)cc2)c1=O` (stereo partly specified): “inactive”.

On to `CNc1nc(Nc2ccc(C(=O)N3CCOCC3)cc2OC)ncc1Cl`, for which the molecule was called inactive. On the same count and under the same terms, the same measure for `Nc1ccn([C@@H]2O[C@H](CO)[C@@H](O)C2(F)F)c(=O)n1`: “inactive”. `O=C1NC(=O)[C@@H](c2cn3c4c(cccc24)CCC3)[C@@H]1c1c[nH]c2ccccc12`: the AC50 is 23.5 µM (active).

A further experiment can be described thus: JHH-DIPG-1 glioma cell viability, MIPE5.0 library, CellTiter-Glo luminescence, qHTS (AID 1347067).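 Further: cells exposed to compound for 48 hours before readout.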 The settings on record: JHH-DIPG-1 glioma viability, CellTiter-Glo ATP luminescence.
In the case of `Clc1ccc2ncc(-c3cccc(NC4CNC4)n3)n2c1`, the outcome was inactive. For `CC[C@H](CC#N)OC(=O)N[C@@H](C)c1cccc(NC(=O)Nc2ccc(-c3cnco3)c(OC)c2)c1`, the AC50 is 2.63 µM (active). The same measure, in the same setting: the same measure for `N#C/C(=C1/Nc2ccccc2S1)c1ccnc(OCc2ccc(CN3CCOCC3)cc2)n1`: 20.9 µM (active). Same read-out and setting: the same measure for `CN1c2ccccc2C(=O)N2CCc3c([nH]c4ccccc34)C21` (stereo unspecified): 5.25 µM (active). For `O=c1ccn([C@@H]2O[C@H](CO)[C@@H](O)[C@@H]2F)c(=O)[nH]1`, the result was inactive. For the molecule `CC(C)=CCC/C(C)=C/CC/C(C)=C/CSc1ccccc1C(=O)O`, the result was inactive.

Regarding `CO[C@@H]1[C@@H](O)[C@H](O)[C@@H](n2c3c(Cl)cccc3c3c4c(c5c6cccc(Cl)c6[nH]c5c32)C(=O)NC4=O)O[C@H]1CO`, the AC50 is 2.63 µM (active). `CN(C)CC(=O)N1CCC(c2ccc(NC(=O)c3ncc(C#N)[nH]3)c(C3=CCCCC3)c2)CC1`: the molecule was classed as inactive. With `CCC(=C/[C@H](C)C/C=C/C(C)=C/[C@@H](C)C(=O)[C@@H](C)[C@H](O)[C@@H](C)C/C(C)=C/C(=O)O)/C=C/[C@@H]1OC(=O)C=C[C@@H]1C`, the AC50 was 18.6 µM (active). Still for that read-out and setting: then `N#Cc1ccc(COC[C@H]2O[C@@H](n3c(NCc4ccc(Cl)c(Cl)c4)nc4c(N)ncnc43)[C@H](O)[C@@H]2O)cc1`, with 18.6 µM (active). With `CC(C)(O)CC(=O)NCCn1ccc2ncnc(Nc3ccc(Oc4cccc(C(F)(F)F)c4)c(Cl)c3)c21`, the AC50 was 20.9 µM (active). On to `O=C(CCCCCCC(=O)Nc1ccc([C@H]2O[C@@H](CSc3nc(-c4ccccc4)c(-c4ccccc4)o3)C[C@@H](c3ccc(CO)cc3)O2)cc1)NO`, for which the molecule was classed as inactive. Regarding `CNC(=O)c1cc(COc2nnc(Nc3ccc(Cl)cc3)c3ccoc23)ccn1`, the AC50 is 5.9 µM (active). For the molecule `Nc1ccn([C@@H]2O[C@H](CO)[C@@H](O)C2(F)F)c(=O)n1`, the outcome was inactive. Take `CC(=O)Oc1cc2c(s1)CCN(C(C(=O)C1CC1)c1ccccc1F)C2` (stereo unspecified): the molecule was called inactive.

These data come from PubChem BioAssay.
